The list is not random: actives were taken first. Their share in the collection is about 19%.
IL-1B inflam inh: qHTS for Inhibitors of Inflammasome Signaling: IL-1-beta AlphaLISA Primary Screen | THP-1 LPS/ATP IL-1B secretion, AlphaLISA, 16 h; stronger effect = lower value | activity change, % at 57.5 µM | hit rate 4.7% among 360,000 | AID 743279, 2014; in the data active = activity change below about -50%; inconclusive = mostly about -30% to -49%
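Secreted IL-1B measured by AlphaLISA bead assay after 16 h compound exposure of THP-1 cells; compounds (final up to 57.5 uM) added 1 h before LPS (250 ng/mL) and ATP (1.25 mM) stimulation; lower signal means less secretion.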
TDP1 cell noCPT: qHTS for Inhibitors of human tyrosyl-DNA phosphodiesterase 1 (TDP1): qHTS in cells in absence of CPT; DT40 Tdp1-/- hTDP1 cells, no CPT, ATP luminescence, 48 h; Potency, µM (doses to about 46.2 µM), without a hit: at the highest dose activity change, negative = growth inhibition, actives largely listed as inhibitors; hit rate 15% among 420,000; AID 686978, 2013; also: potency is read from the fitted curve at half-maximal effect; nearly all actives have a fitted effect of over 55% in size
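Chicken DT40 Tdp1-/- cells complemented with human TDP1, screened without camptothecin (DMSO vehicle only), 400 cells/well. Compounds pin-transferred, cells incubated at 37 °C for at least 48 hr. Growth read as ATP-dependent luminescence (CellTiter-Glo, 30 min at RT).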
HT1080 IDH1KD tx: qHTS for induction of synthetic lethality in tumor cells producing 2HG: qHTS for the HT-1080-IDH1KD cell line | Potency, µM (series often up to 46.1 µM), for the others: top-dose activity, negative = toxicity, hits mostly cytotoxic | HT-1080 IDH1 knockdown viability, ATP luminescence, 48 h | hit rate 2% among 360,000;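 also: potency is read from the fitted curve at half-maximal effect; 0% = DMSO wells and -100% = cell-free medium wells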
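% activity derives from luminescence (CellTiter-Glo), normalised to DMSO and no-cell wells. HT-1080-IDH1KD cells, 750/well, had 48 h compound exposure at 37 °C.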
HT1080-NT tox: qHTS for induction of synthetic lethality in tumor cells producing 2HG: qHTS for the HT-1080-NT fibrosarcoma cell line; HT-1080-NT fibrosarcoma viability, CellTiter-Glo ATP luminescence, 48 h; Potency, µM (top dose mostly 46.1 µM), for inactives: at the top dose activity, negative = less viability, actives largely listed as cytotoxic; hit rate 1.6% among 360,000; AID 686970, 2013;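 also: NT is the 2HG producing partner of a matched IDH1 knockdown line; potency is read from the fitted curve at half-maximal effect; 0% = DMSO-treated cells and -100% = media-only wells without cells; nearly all actives have a fitted effect of over 55% in size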
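Viability of the 2HG-overproducing fibrosarcoma line after 48 hours of compound exposure at 37 degrees C was determined by luminescence with CellTiter-Glo, and concentration-effect curves were then fitted and categorized.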
TDP1 cell CPT: qHTS for Inhibitors of human tyrosyl-DNA phosphodiesterase 1 (TDP1): qHTS in cells in presence of CPT | chicken DT40 Tdp1-/-;hTDP1 cells + 20 nM CPT, ATP luminescence, 48 h | Potency, µM (titrated, usually from 46.2 µM), without a hit: top-dose activity change, negative = growth inhibition, most hits filed as inhibitors | hit rate 12% among 420,000 | AID 686979, 2013; also: potency is read from the fitted curve at half-maximal effect; nearly all actives have a fitted effect of over 55% in size
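Chicken DT40 Tdp1-/- cells complemented with human TDP1, 400 cells/well, exposed to compounds plus 20 nM camptothecin for at least 48 h at 37 C; viability read as ATP content by CellTiter-Glo luminescence.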
An asterisk follows results filed as active; u = inconclusive; x = not tested or not shown; [ ] = remark or other dose. Unless noted, calls follow the shape of the dose curve; as a rule, active = well fitted curve in the direction sought with a large enough effect; inconclusive = small, poorly fitted or top-dose-only effect, or another doubt; inactive = no such curve, though single readings can be large; an effect the other way counts as inactive or inconclusive. Unless noted, % is scaled to controls: 0 for no effect and ±100 for the full control effect.

SMILES	IL-1B inflam inh	TDP1 cell noCPT	HT1080 IDH1KD tx	HT1080-NT tox	TDP1 cell CPT
C/C(=N/NC(N)=S)c1ccc(Br)s1	-6	4.6µM*	u	u	8.2µM*
COc1ccccc1C1OC(=O)CC1C(=O)OC[C@@H]1CCCN2CCCCC12 (some centres not stated)	x	-16%[9.04 µM]	x	x	21%[9.04 µM]
CCOC(=O)C1=C[C@@H](c2ccccc2)N(S(=O)(=O)c2ccc(C)cc2)[C@H]1c1ccccc1Cl	1	26µM*	10%	1%	u
COc1ccc(S(=O)(=O)N2CCCCC2)cc1NC(=O)c1cccc(S(=O)(=O)N2CC(C)OC(C)C2)c1 (configuration not stated)	-19	u	-5%	-8%	-14%
COc1ccccc1NC(=O)c1oc2ccccc2c1NC(=O)c1cccc(OC)c1OC	x	5.8µM*	x	x	5.8µM*
CC(C)CC(N)c1csc(NC(=O)c2cc(C(C)(C)C)nn2Cc2ccccc2)n1 (configuration not stated)	-114*	8.2µM*	16µM*	12µM*	7.3µM*
Cc1ccc2c(c1)c1c3n2CCN(C(=O)CCl)C3CCC1 (configuration not stated)	-99*	3.3µM*	u	16µM*	4.6µM*
COc1ccc(NC(=O)C(CC(C)C)NS(=O)(=O)c2ccc3c(c2)oc(=O)n3C)cc1Cl (configuration not stated)	x	-20%	x	x	-4%
Cc1ccc(NC(=O)CCCn2c(=O)c3cccn3c3ccccc32)c(Cl)c1	x	12µM*	x	x	15µM*
COc1ccc(/C=C2\SC(=S)N(CCC(=O)N3CCCCC3CCO)C2=O)cc1 (configuration not stated)	-9	u	-2%	1%	u
CSc1cccc(NC(=O)CN(C)S(=O)(=O)c2ccc(C)cc2)c1	-11	16µM*	-2%	-11%	u
Cc1ccc(-c2cn3cccc(C)c3n2)cc1NS(=O)(=O)c1ccccc1	x	16µM*	x	x	26µM*
O=C1N(c2ccccc2C(F)(F)F)O[C@@]1(c1ccccc1)C1CCCCC1	-16	u	u	u	13µM*
COc1cccc(/C=N/Nc2nc3ccccc3[nH]2)c1O	-55*	23µM*	12µM*	u	18µM*
COc1ccc(CC2SC(=Nc3ccc(F)cc3)NC2=O)cc1 (configuration not stated)	-15	u	9%	0%	-7%
Cc1cnc(CN2CCc3c([nH]c4ccccc34)C2C2CCCCC2)[nH]1 (configuration not stated)	-79*	u	u	-14%	u
CCc1nnc(NC(=O)c2ccc(S(=O)(=O)N(C)Cc3ccccc3)cc2)o1	44	21µM*	-24%	-22%	16µM*
Cc1ccc(-c2n[nH]c(=O)c3ccccc23)cc1S(=O)(=O)Nc1ccccc1	-8	23µM*	21µM*	26µM*	u
O=C(C1=C[C@H](C2CCCCC2)C[C@H](OCc2ccc(CO)cc2)O1)N1CCN(Cc2ccccc2)CC1	0	18µM*	u	u	18µM*
Oc1ccc(Br)cc1-c1ccn[nH]1	-3	-25%	2%	-1%	-1%
O=C(Nc1nc2ccc(S(=O)(=O)N3CCCCC3)cc2s1)c1cccnc1	44	u	-13%	-10%	-13%
COc1cc(C)c(CN2CCN(C(C)C(=O)NC(C)c3ccccc3)CC2)cc1OC (configuration not stated)	20	-25%	-1%	-4%	-9%
C[C@@H]1CN([C@H](C)CO)C(=O)CCCn2nncc2CO[C@H]1CN(C)CC1CC1	1	-2%	22%	20%	3%
O=C(C[n+]1cccc(Cl)c1)c1ccc(F)cc1	x	-18%	x	x	-2%
CCNC(=O)C1CCCN(C(=O)c2cccc(C(F)(F)F)c2)CC1 (configuration not stated)	42	-17%	2%	19%	-14%
SMILES	IL-1B inflam inh	TDP1 cell noCPT	HT1080 IDH1KD tx	HT1080-NT tox	TDP1 cell CPT
N#Cc1c(-c2ccccc2)nc(SCC(=O)N2c3ccccc3Sc3ccccc32)[nH]c1=O	-20	0%	-10%	-14%	-6%
CC1CC(C)CN(S(=O)(=O)c2ccc(C(=O)N(C)Cc3ccccc3)cc2)C1 (configuration not stated)	18	21µM*	-16%	-9%	u
Cc1nc2ccc(Br)cn2c1C(=O)N/N=C\c1ccc(C(C)C)cc1	42	7.3µM*	-1%	2%	7.3µM*
CCCCn1c(N)c(N(CCOC)C(=O)CCCc2cccs2)c(=O)[nH]c1=O	-4	-4%	-5%	6%	7%
Cc1ccnc(NC(=O)C2CCN(S(=O)(=O)c3cccc4nonc34)CC2)c1	-51*	-29%	5%	12%	-2%
Cc1ccccc1Nc1c(-c2ccc(Cl)cc2)nc2c(C)cccn12	x	-25%	x	x	u
C=CC[C@@H](CC(=O)N[C@H](CO)Cc1ccccc1)C(=O)N[C@H](C)COC(=O)[C@@H](CC=C)CC(=O)OC(C)(C)C	8	u	-1%	1%	u
O=C(/C=C/c1ccco1)NC(=S)Nc1ccccc1	-20	26µM*	-18%	-21%	-28%
O=C1[C@H](Cc2ccccc2)NCCCC[C@@H](c2ccc(Cl)cc2)N1Cc1ccc(Cl)cc1	-50*	u	u	u	u
COc1ccc(N2C(=O)CC(Sc3n[nH]c(-c4ccccc4)n3)C2=O)cc1 (configuration not stated)	2	1.2µM*	10%	7%	0.46µM*
O=C1NC(c2ccccc2)N=C2Oc3ccccc3C=C12 (configuration not stated)	-54*	4.6µM*	u	u	4.6µM*
CCCCS(=O)CC(O)COCC (configuration not stated)	-11	-3%	14%	11%	1%
C=CC[C@@H](Cc1ccc(F)cc1)C(=O)OC[C@@H]1CCCN1C(=O)[C@H](CC=C)CC(=O)N[C@H](CO)Cc1ccccc1	-70*	18µM*	-9%	-9%	u
COc1ccc(NC(=O)C2CCN(c3nc4ccccc4[nH]3)CC2)cc1OC	x	-4%	x	x	-4%
COc1ccc(C=O)c2[nH]c3c(Cl)ncnc3c12	u	u	-2%	-1%	-20%
COc1ccc(C2/C=C\CN(C(=O)C3CC3)[C@H](Cc3ccccc3)C(=O)N2Cc2ccc(F)cc2)cc1 (some centres not stated)	0	23µM*	u	u	16µM*
Cn1c2ccccc2c(=O)c2ccc(NCCc3cccs3)cc21	0	u	-20%	-25%	u
CC1CC(C)CN(CCOc2cccc(Cl)c2Cl)C1 (configuration not stated)	-68*	u	-7%	-4%	u
Cc1ccccc1CN1[C@H](C)[C@H](c2ccccc2)OCCS1(=O)=O	x	13µM*	x	x	u
COc1ccc(S(=O)(=O)NCc2ccccn2)cc1NC(=O)c1ccc(C)cc1	23	5.2µM*	13µM*	5.8µM*	7.3µM*

Source: PubChem (National Center for Advancing Translational Sciences (NCATS))
